# Data reported in publication PMC4336329 (PLoS ONE, 2015).
# Screen size: about 310,000 compounds; about 14,000 (4.5%) showed an effect of 50% or more. Effects have a minus sign here. The full list was thinned out, with strong results kept by preference.
# Biological target: human ether-à-go-go-related gene (hERG) potassium channel (human, UniProt Q12809)
# Assay: primary screen, population patch clamp on CHO cells stably expressing hERG; higher = less effect of the substance
# 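Also: peak tail current of the secondary pulse compared with the same well before compound.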
# human ether-à-go-go-related gene (hERG) potassium channel, sequence (Q12809 whole entry, looked up): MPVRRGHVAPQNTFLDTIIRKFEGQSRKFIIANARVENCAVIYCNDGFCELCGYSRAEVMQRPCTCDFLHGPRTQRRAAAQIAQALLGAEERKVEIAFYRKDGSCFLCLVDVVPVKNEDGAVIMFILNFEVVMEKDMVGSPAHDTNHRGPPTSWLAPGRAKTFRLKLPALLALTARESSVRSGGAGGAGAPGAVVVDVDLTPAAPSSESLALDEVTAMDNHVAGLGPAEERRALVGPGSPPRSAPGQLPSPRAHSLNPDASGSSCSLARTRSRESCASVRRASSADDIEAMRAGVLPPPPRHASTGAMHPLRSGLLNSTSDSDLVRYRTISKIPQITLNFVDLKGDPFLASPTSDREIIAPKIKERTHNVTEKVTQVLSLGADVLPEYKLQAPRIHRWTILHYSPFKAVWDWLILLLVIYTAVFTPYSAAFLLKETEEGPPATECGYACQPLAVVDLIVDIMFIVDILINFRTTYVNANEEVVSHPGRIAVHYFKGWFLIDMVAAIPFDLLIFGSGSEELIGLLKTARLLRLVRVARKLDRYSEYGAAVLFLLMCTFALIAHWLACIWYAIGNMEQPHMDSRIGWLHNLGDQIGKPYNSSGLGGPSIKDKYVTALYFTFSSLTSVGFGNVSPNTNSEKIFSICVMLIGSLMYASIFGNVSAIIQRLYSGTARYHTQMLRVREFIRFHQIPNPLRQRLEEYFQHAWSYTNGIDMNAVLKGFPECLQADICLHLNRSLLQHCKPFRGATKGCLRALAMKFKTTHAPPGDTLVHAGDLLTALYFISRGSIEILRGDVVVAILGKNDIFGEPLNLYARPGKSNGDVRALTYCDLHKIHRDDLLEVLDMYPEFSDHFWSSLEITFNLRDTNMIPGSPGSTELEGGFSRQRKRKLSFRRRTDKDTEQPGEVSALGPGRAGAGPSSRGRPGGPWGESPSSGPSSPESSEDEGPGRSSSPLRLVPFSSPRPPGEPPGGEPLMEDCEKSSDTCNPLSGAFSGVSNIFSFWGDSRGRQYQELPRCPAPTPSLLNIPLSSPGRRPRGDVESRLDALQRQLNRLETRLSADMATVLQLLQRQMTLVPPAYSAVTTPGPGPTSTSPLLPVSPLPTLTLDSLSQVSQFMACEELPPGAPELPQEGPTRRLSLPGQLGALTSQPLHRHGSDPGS
row,Structure (SMILES),"hERG current change (%, negative = inhibition) at 10uM [%]"
1,O=C1Nc2ccc(Br)cc2C(c2ccccc2Cl)=NC1O (centres unmarked),-48.6
2,COCCN(Cc1cc2ccc(C)c(C)c2nc1Cl)C(=O)N1CCOCC1,-11
3,Cc1ccc(C2Nc3ccccc3C(=O)N2Cc2ccco2)cc1 (centres unmarked),-32.5
4,CCn1c(/C=C\c2ccccc2C)nc2ccccc2c1=O,-19.1
5,CN1CCc2nc(SCC(=O)Nc3cccc(F)c3)c(C#N)c(-c3cccs3)c2C1,-62.3
6,COCC1CCCN(Cc2cn(-c3ccccc3F)nc2-c2cc(C)sc2C)C1 (centres unmarked),-39.4
7,O=C(COc1ccc([N+](=O)[O-])cc1)Nc1ccc(CN2CCOCC2)cc1,-52.3
8,C/C(=N\Nc1ncc(Cl)cc1Cl)c1ccc(OC(F)F)cc1,-50.2
9,O=C(CN1CCN(S(=O)(=O)c2cc(Cl)ccc2Cl)CC1)c1ccc(O)c(O)c1,26.3
10,O=C(CN1CCN(S(=O)(=O)c2ccc(Br)cc2)CC1)N/N=C/c1ccccc1C(=O)O,14.2
11,Br.Cc1ccc(C2=CSC3=NCCN23)cc1,-4.96
12,COc1ccccc1CN1CC(C(=O)N2CCCCCCC2)CCC1=O (centres unmarked),3.22
13,CCN1CCN(c2ccc(NC(=O)c3cc4ccccc4cc3OC)cc2C)CC1,-48.7
14,CN1CCN(C(=S)c2ccc(-c3cc(Cl)ccc3Cl)o2)CC1,-20.7
15,COc1ccc(Cn2c(=O)c3[nH]cnc3n(-c3ccccc3C)c2=O)cc1,7.7
16,CCc1ccc(CNc2ccc3c(c2)ncn3C(C)(C)C)cc1,-36.1
17,COc1ccc2[n-]c(S(=O)Cc3ncc(C)c(OC)c3C)nc2c1.COc1ccc2[n-]c(S(=O)Cc3ncc(C)c(OC)c3C)nc2c1.[Mg+2] (centres unmarked) [49665950],16.3
18,COc1ccc(N2CCC(CNC(=O)Nc3cccc(OC)c3)C2)cc1 (centres unmarked),-15.7
19,O=C(O)c1ccc(Cl)c2c1C1C=CCC1C(c1ccccn1)N2 (centres unmarked),7.76
20,CCn1nc(C(=O)OCC(=O)NC(C)C)c2ccccc2c1=O,8.88
21,Cc1cc(NC(=O)CCC(=O)N(CC(=O)NC2CCCC2)c2ccc(Cl)cc2)no1,-16.7

row,Structure (SMILES),"hERG current change (%, negative = inhibition) at 10uM [%]"
1,CN1CCN(CC(=O)Nc2ccc([N+](=O)[O-])cc2C(=O)c2ccccc2)CC1,-84.6
2,O=C1CC(N2CCN(CCc3ccccn3)CC2)C(=O)N1c1ccc(Cl)cc1 (centres unmarked),-67.4
3,CCOc1ccc(Nc2nc(N)c([N+](=O)[O-])c(N3CCN(CC)CC3)n2)cc1,-62.6
4,c1ccc2c(c1)[nH]c1c(N3CCSCC3)ncnc12,-4.82
5,CCOC(=O)C1(Cc2cccc(OC)c2)CCN(Cc2cccc(OC)c2O)CC1,-66
6,Cc1cccc(C)c1NC(=O)CCc1nnc2ccc(N3CCCC3)nn12,10.3
7,O=C(CN(C(=O)c1csnn1)c1ccc(Cl)cc1)NCCc1ccccc1,-5.16
8,O=C(Nc1ccc(F)cc1)C1CCN(c2ncnc3c2nc2n3CCCCC2)CC1,-7.35
9,COc1ccc(-[n+]2c(-c3ccccc3)cc(-c3ccccc3)cc2-c2ccccc2)cc1.[O-][Cl+3]([O-])([O-])[O-],-71.9
10,Cc1cnc(NC(=O)CC2CCCC2)s1,21.5
11,CC1CCN(CC(O)COc2ccc(F)cc2)CC1 (centres unmarked),-37.7
12,O=C(NCCCNC(=O)C(F)(F)C(F)F)C(F)(F)C(F)F,6.91
13,O=C(NNC(=O)c1ccc(Cl)c([N+](=O)[O-])c1)c1ccncc1,13.2
14,Cc1ccc(C)c(S(=O)(=O)N2CCN(c3nc(-c4cccnc4)nc4ccccc34)CC2)c1,1.45
15,Cc1ccccc1C(=O)OC1OC(=O)C(Cl)=C1Nc1ccc(C(=O)O)cc1 (centres unmarked),24.4
16,CCc1ccc(NS(=O)(=O)c2cc3[nH]c(=O)c(=O)[nH]c3cc2C)cc1,9.15
17,CC(=O)Nc1ccc(OCC(O)CN2CCN(S(=O)(=O)c3ccc(NC(C)=O)cc3)CC2)cc1 (centres unmarked),-8.63
18,CCC(CC)C(=O)Nc1cccc(C(=O)Nc2ccc(S(N)(=O)=O)cc2)c1,10.8
19,O=C(NCc1ccc(F)cc1)N[C@@H](Cc1ccccc1)C(=O)O,7.44
20,COc1cc2c(cc1OC)CN(c1nc(CN3CCCC3)nc3sc(C)c(C)c13)CC2,-75.6
21,OCCCc1nc2ccccc2n1CCOc1ccccc1,-5.7

row,Structure (SMILES),"hERG current change (%, negative = inhibition) at 10uM [%]"
1,CCOc1ccc2c(c1)sc1nc(C(=O)OC)cc(=O)n12,-12.9
2,Cc1cn2c(-c3ccc(Cl)cc3)nnc2s1,-33.3
3,O=[N+]([O-])c1ccc(CSc2ccc(S(=O)(=O)N3CCCC3)cn2)cc1,-32.6
4,O=C(Oc1ccc(N2C(=O)C3C4CCC(C4)C3C2=O)cc1)c1ccco1 (centres unmarked),13.2
5,COc1ccc(OC)c(C(=O)c2c(C)oc3cc([N+](=O)[O-])c(O)c([N+](=O)[O-])c23)c1,13.3
6,Clc1ccc(CSc2nnc(-c3cccnc3)n2Cc2ccco2)c(Cl)c1,-68.7
7,CCOC(=O)c1cccc(S(=O)(=O)N2CCCC2)c1,8.7
8,O=C(NC(=S)NC1CCS(=O)(=O)C1)c1ccccc1 (centres unmarked),14.6
9,Cc1cccc(CCNC(=O)Cn2ncc3c([nH]c4ccccc43)c2=O)c1,14.2
10,O=C(CSc1ccc2nnc(-c3ccncc3)n2n1)Nc1ccc2c(c1)OCCO2,10.9
11,COC(=O)C(CCSC)NC(=O)c1cccc([N+](=O)[O-])c1 (centres unmarked),-12.1
12,COc1ccc(NC(=S)N(CCC(C)C)C2CCN(C(C)C)CC2)cc1Cl,-68.1
13,O=C(O)c1ccc(CSc2nnnn2-c2ccc(F)cc2)cc1,-9.84
14,O=C(COC(=O)c1ccc(S(=O)(=O)N2CCOCC2)cc1)NCc1cccs1,2.5
15,O=C(Nc1ccc2c(c1)OCO2)c1nn(-c2ccccc2)c(=O)c2ccccc12,11
16,CCOC(=O)C1CCCN(C(=O)CNC(=O)c2nn(-c3ccc(OC)c(Cl)c3)c(=O)c3ccccc23)C1 (centres unmarked),-5.66
17,O=C(NCc1ccccc1)C12CN(Cc3ccccc3)CC1C(c1ccc([N+](=O)[O-])cc1)=NO2 (centres unmarked),-67.1
18,O=C(CN1C(=O)C(c2ccc(F)cc2)=NC12CCCC2)Nc1ccc(F)cc1,-5.39
19,O=C(CSCc1ccccc1)Nc1ccc(S(=O)(=O)N2CCOCC2)cc1,-17.7
20,Cl.O=C(c1ccco1)N1CCN(C/C=C/c2ccccc2)CC1,-38
21,CN1CCN(c2ccc(NC(=O)c3ccc(-c4ccc(Br)cc4)o3)cc2)CC1,0.645

row,Structure (SMILES),"hERG current change (%, negative = inhibition) at 10uM [%]"
1,CCN(CC)CCCNC(=O)CCn1nc(-c2ccccc2)ccc1=O,-56.8
2,COc1cccc(CN(C)C(=O)c2ccccc2Sc2ccccc2C#N)c1,-13.4
3,COc1cc(C(C)=O)ccc1OCCCN1CCC(Cc2ccccc2)CC1.O=C(O)C(=O)O,-77.9
4,CC(=O)N1c2c(cc(Br)cc2S(=O)(=O)NCc2ccccc2)CC1C (centres unmarked),-35.5
5,COc1ccc(C(c2oc(CO)cc(=O)c2O)c2oc(CO)cc(=O)c2O)cc1OC,14.3
6,O=C1C=C(c2cccc3c2oc2ccccc23)CCC1,-2.35
7,S=C1NCCOCCOCCNC(=S)N2CCOCCOCCN1CCOCCOCC2,5.22
8,Cc1ccc(NC(=O)C(c2ccccc2)N2CCN(CC(=O)N3CCOCC3)CC2)cc1 (centres unmarked),-43
9,COc1ccc(OCC(=O)Nc2ccc(N3CCN(C(=O)c4ccco4)CC3)cc2)cc1,0.974
10,Cc1ccccc1-n1nc(C(=O)c2cccs2)cc(-c2nc3ccccc3[nH]2)c1=N,-1.9
11,CC(C(=O)N1CCC2(CC1)OCCO2)C1Sc2ccccc2NC1=O (centres unmarked),6.9
12,CCOC(=O)c1sc2nc(SCC#N)n(CC3CCCO3)c(=O)c2c1C (centres unmarked),-13.5
13,COC(=O)c1c(NC(=O)c2ccco2)sc2c1CC(C)(C)NC2(C)C,-21.2
14,COc1cccc(CN2CCN(Cc3ccc(O)c(OC)c3)CC2CCO)c1 (centres unmarked),-5.76
15,CCOC(=O)c1cc(-c2ccc(OC)cc2)n(CCC(=O)NCCN2CCC(C)CC2)c1C,-52.4
16,N/C(=N\OC(=O)c1ccc2ccccc2c1)c1ccccn1,28.3
17,COc1ccc(/C=C/c2nc(-c3ccccc3O)n[nH]2)cc1OC,12.1
18,c1ccc2c(c1)nc(N1CCOCC1)c1ccccc12,11.2
19,NS(=O)(=O)c1ccc(NC(=S)Nc2ccc(Br)c(Cl)c2)cc1,21.3
20,CCOC(=O)c1c(CN2CCCCC2C)oc2ccc(OC)cc12.Cl (centres unmarked),-58.9
